# From the supplement of paper PMC13380429
# Values without a mark were called inactive.
# Test system: Vero E6 infected with SARS-CoV-2
# Test: inhibition of SARS-CoV-2 cytopathic effect; higher = more antiviral protection, active = above 15
# Settings: 100 nM; 48 h
row,Structure (SMILES),inhibition of SARS-CoV-2 cytopathic effect
1,CCN(C)C(=O)Oc1cccc([C@H](C)N(C)C)c1 [rivastigmine],2.11%
2,CCO[C@@H](Cc1ccc(OCCc2ccc(OS(C)(=O)=O)cc2)cc1)C(=O)O [tesaglitazar],0.15%
3,O=C1C[C@@H](c2ccc(O)cc2)Oc2cc(O)ccc21,2.13%
4,O=C1OCCN1/N=C/c1ccc([N+](=O)[O-])o1 [furazolidone],2.2%
5,O=C1C=Cc2cc(Br)ccc2C1=O [bonaphthone],-2.18%
6,CC(C)NNC(=O)c1ccncc1 [iproniazid],0.89%
7,CC1(C)S[C@@H]2[C@H](N3C(=O)[C@@H](c4ccccc4)NC3(C)C)C(=O)N2[C@H]1C(=O)O [hetacillin],0.82%
8,CC(C)(C#N)c1cc(Cn2cncn2)cc(C(C)(C)C#N)c1 [anastrozole],-0.32%
9,CC[C@@H](CO)NC(=O)[C@@H]1C=C2c3cccc4c3c(cn4C)C[C@H]2N(C)C1 [methysergide],0.82%
10,Cc1ccc2c(c1CCC(=O)O)CC[C@@H](NS(=O)(=O)c1ccc(Cl)cc1)C2 [terutroban],-5.1%
11,OCC(CO)N[C@H]1C[C@](O)(CO)[C@@H](O)[C@H](O)[C@H]1O [voglibose],1.72%
12,CN(C)CCCN1c2ccccc2Sc2ccccc21 [promazine],0.93%
13,CCCCOC(=O)c1ccc(N)cc1 [butamben],2.37%
14,COc1ccc2cc([C@H](C)C(=O)O)ccc2c1 [naproxen],1.16%
15,C[C@@H](O)[C@H]1C(=O)N2C(C(=O)O)=C([C@H]3CCCO3)S[C@H]12 [faropenem],1.66%
16,Cn1cc(C2=C(c3cn(C4CCN(Cc5ccccn5)CC4)c4ccccc34)C(=O)NC2=O)c2ccccc21 [enzastaurin],1.4%
17,Cc1c(S(=O)(=O)O)oc2c1C(=O)C(=O)c1c-2ccc2c1CCCC2(C)C [sodium-tanshinone-II-A-sulfonate],-4.77%
18,CCOC(=O)CCNc1cc(N2CCc3ccccc3CC2)nc(-c2ccccn2)n1,1.52%
19,Cc1[nH]c2ccc(O)cc2c1CCN [2-methyl-5-hydroxytryptamine],-4.33%
20,Cn1cc(-c2ccc(F)c(C(F)(F)F)c2)nc1C1CCN(c2ncnc3[nH]ncc23)CC1,-1.2%

row,Structure (SMILES),inhibition of SARS-CoV-2 cytopathic effect
1,CC(C)/N=c1\cc2n(-c3ccc(Cl)cc3)c3ccccc3nc-2cc1Nc1ccc(Cl)cc1 [clofazimine],-2.66%
2,CCCCNc1c(C(=O)OCC)c(C)nc2c1cnn2CC [tracazolate],-0.22%
3,CCOc1ccccc1OC(c1ccccc1)C1CNCCO1 (stereo not given) [reboxetine],0.81%
4,O[C@@H]1CO[C@H]2[C@@H]1OC[C@@H]2O [isosorbide],1.18%
5,CC(=O)NC1CCSC1=O (stereo not given) [citiolone],-6.39%
6,CS(=O)(=O)c1ccc(-c2cc(Br)sc2-c2ccc(F)cc2)cc1,-5.25%
7,CCCN1CCN(c2ccc(C(=O)NC3(C(=O)NCC#N)CCCCC3)cc2)CC1 [balicatib],-1.9%
8,CC(C)(O)CS(=O)(=O)Nc1ccc2c(c1)CCN(C(=O)COc1cccnc1)C2 [Nampt-IN-1],-5.64%
9,COC(=O)N[C@H](C(=O)N1CCC[C@H]1c1ncc(-c2ccc(-c3ccc(-c4cnc([C@@H]5CCCN5C(=O)[C@@H](NC(=O)OC)C(C)C)[nH]4)cc3)cc2)[nH]1)C(C)C [daclatasvir],-0.71%
10,CCCC(C)C1(CC)C(=O)NC(=S)NC1=O (stereo not given) [thiopental],0.2%
11,CC(C)n1cnc2c(C(=O)N[C@H]3CN4CCC3CC4)cc(Cl)cc21,-1.13%
12,N#CC(c1ccnc(OCc2ccc(CN3CCOCC3)cc2)n1)c1nc2ccccc2s1 (stereo not given),1.92%
13,N=C(NCCC[C@H](N)C(=O)O)N[N+](=O)[O-] [NG-nitro-arginine],-0.93%
14,COc1ccc(CCO[C@@H]2CCCC[C@H]2N2CC[C@@H](O)C2)cc1OC [vernakalant],-0.75%
15,CCN(CC)CCNC(=O)c1ccccc1I,2.44%
16,Cc1cnc(Nc2ccc(N3CCN(C)CC3)cc2)nc1Nc1cccc(S(=O)(=O)NC(C)(C)C)c1,0.51%
17,c1ccc2c(-c3cnn4cc(-c5ccc(N6CCNCC6)cc5)cnc34)ccnc2c1,1.29%
18,C=C1CC[C@H](O)C/C1=C/C=C1\CCC[C@]2(C)[C@@H]([C@H](C)CCCC(C)C)CC[C@@H]12 [cholecalciferol],-1.56%
19,Nc1nccc(Oc2ccc(NC(=O)c3c[nH]cc(-c4ccc(F)cc4)c3=O)cc2F)c1Cl [metatinib],0.97%
20,O=C(NCC1CCCCN1)c1cc(OCC(F)(F)F)ccc1OCC(F)(F)F (stereo not given) [flecainide],-0.28%
